Experimental data published in PubChem BioAssay AID2685 (National Center for Advancing Translational Sciences (NCATS), 2010).
Among all 320,000 compounds or so, about 2,100 (0.66%) were called active. Another 53% or so got no clear call; they are omitted. Calls come from the whole dose curve; as a rule, active = well fitted inhibition curve with a large enough effect in the signal ratio, with a control signal flat (not every such curve was filed as active); inconclusive = small, poorly fitted or top-dose-only effect, or effect the other way, or a change in a side signal; inactive = flat fitted curve, though single readings scatter; the % refers to the signal ratio. Many of the other results were omitted from the sample, so actives are more common in it than they were.

Assay: qHTS Assay for Lipid Storage Modulators in Drosophila S3 Cells;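 for cell number change: cells counted by Cell Tracker Red CMTPX staining in the red channel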; for lipid storage change, negative = inhibition: % is set by controls: 0 for no effect and ±100 for the full control effect
Details: BODIPY lipid droplet fluorescence, 18-24 h, cells fed with added oleic acid; cell number change: measured here: cell count max response; series mostly up to 46.1 µM
How it was run: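 Drosophila S3 cells loaded with oleic acid (400 uM, as added) and compounds at several concentrations; lipid droplets imaged by 488-nm laser-scanning cytometry, 500–530 nm intensity and object ratio to cell channel. Percent activity normalized to 20 uM Triacsin C.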
Potency is the fitted concentration of half-maximal effect.

SMILES	Potency	cell number change [%]	lipid storage change, negative = inhibition
O=C(CSc1nnc([C@@H]2CCCN2)o1)c1ccc(Cl)cc1	inactive	3.48	–
Cc1cccc(C(=O)O/N=C/c2ccc(Br)cc2)c1	inactive	7.42	–
C=CCn1cccc(C(=O)Nc2ccc(SC)cc2)c1=O	4.11 µM (active)	16.6	–
COc1ccc(C(C)=O)cc1CSc1nnc(Nc2ccccc2C)s1	inactive	–	–
CCOc1ccc(N(CC(=O)NC2CCCCCC2)S(=O)(=O)c2ccccc2)cc1	inactive	24.3	–
COCCCn1c(=O)c2sccc2n2c(CCCC(=O)NCc3ccccc3)nnc12	inactive	12.6	–
Cc1ccc(NC(=O)c2cccs2)cc1	inactive	20.8	–
CCOC(=O)C1CCCN(CCC(=O)Nc2ccc(C)c(C)c2)C1 (configuration not stated)	inactive	17	–
Cc1ccc(-c2nc(C)sc2CC(=O)Nc2cccc(C)c2C)cc1	inactive	6.08	–
COc1ccc(S(=O)(=O)NC(C)C(=O)Nc2ccccc2F)cc1 (configuration not stated)	inactive	4.07	–
COc1cc(OC)cc(C(=O)NC(=S)NNC(=O)Cc2cccs2)c1	inactive	0.453	–
COc1cccc(-c2nc(CS(=O)(=O)CC(=O)NCc3ccccc3)c(C)o2)c1	inactive	1.69	–
NC(=O)c1ccccc1OCc1cccc2ccccc12	inactive	–	–
Cc1cnc(C(=O)OCc2c(C)cc(C(C)(C)C)cc2C)cn1	inactive	3.78	–
Nc1ncc(Br)cc1S(=O)(=O)Nc1cc(C(F)(F)F)cc(C(F)(F)F)c1	0.58 µM (active)	-15.9	–
CN(c1ccccc1)S(=O)(=O)c1cccc(NC(=O)CSc2nnc(C3CC3)n2C)c1	23.1 µM (active)	4.1	–
Cn1nc(-c2ccccc2)c(CO)c1Oc1cccc(C(F)(F)F)c1	inactive	9.06	–
CC(C)C(c1nnnn1C1CCCC1)N1CCCCC1 (configuration not stated)	inactive	-26.8	–
CCc1ccc(NC(=O)CN2C(=O)CSC2=O)cc1	inactive	-0.41	–
CC(=O)C1=C(O)C(=O)N(Cc2ccccc2)C1c1ccccc1F (configuration not stated)	18.4 µM (active)	-6.03	–
O=C(C/C=N/OCc1ccc(Cl)cc1Cl)c1ccc(Cl)cc1	inactive	4.16	–
CC(C)c1ccc(NC(=O)C2C3C=CC4(O3)C2C(=O)N(CCCN2CCCCC2)C4C(=O)NC2CCCCC2)cc1 (configuration not stated)	inactive	2.7	–
CNc1c(NS(=O)(=O)c2cc(OC)ccc2OC)c(=O)oc2ccccc12	inactive	-19.8	–
O=C(O)[C@H]1CCCC[C@H]1C(=O)NCCc1ccccc1	inactive	7.81	–

SMILES	Potency	cell number change [%]	lipid storage change, negative = inhibition
COc1cc(CC(=O)NCc2ccco2)cc(OC)c1OC	inactive	–	–
COc1ccc(OCCn2ccnc2)cc1	inactive	-2.55	–
O=C(NC1CCOC1)c1ccc(OC2CCN(CCc3ccccc3)CC2)cc1 (configuration not stated)	inactive	-24	–
O=[N+]([O-])c1ccc(-c2ccc(/C=N/Nc3nc(NCc4ccccc4)nc(N4CCOCC4)n3)o2)cc1	18.4 µM (active)	14.1	–
COc1cc(C(=O)Nc2cccc(-c3nc4ccccc4o3)c2C)cc(OC)c1OC	inactive	-6.82	–
CCOC(=O)C1CCN(C(=O)CCNC(=O)Cn2ccc3ccccc3c2=O)CC1	inactive	0.532	–
CN(C)c1ccc(CN(C(=O)c2cccs2)C2CCS(=O)(=O)C2)cc1 (configuration not stated)	inactive	15.9	–
Cc1cc(C)c(S(=O)(=O)N2CCN(C(=O)c3c(C)noc3C)CC2)c(C)c1	inactive	-0.389	–
CCc1noc(C)c1C(=O)Nc1ccccc1N1CCOCC1	inactive	–	–
Fc1ccc(C2c3[nH]c4ccccc4c3CCN2Cc2cccn2-c2ncccn2)cc1 (configuration not stated)	inactive	1.18	–
COc1ccc(Cl)cc1NS(=O)(=O)c1cccc(C(=O)NCC2(N(C)C)CCCCC2)c1	32.6 µM (active)	-25.5	–
O=C(CN1C(=O)c2ccccc2C1=O)Nc1ccc(-c2nc3ccccc3o2)cc1	inactive	–	–
CN(C)CCOc1ccc(C(C)(C)c2ccccc2)cc1	inactive	10.7	–
CN(c1ccc(C(=O)N2CCCCC2)cc1)S(=O)(=O)c1ccccc1	inactive	-27	–
COc1ccc(N2CCN(C(=O)c3ccc4nc(N5CCCCC5)sc4c3)CC2)cc1	inactive	–	–
CCc1nn(CCCC(=O)NCc2ccco2)c(=O)c2cc3occc3n12	inactive	-6.49	–
O=[N+]([O-])c1ccc(N2CCN(CCO)CC2)cc1Sc1nc2ccccc2[nH]1	inactive	-10.6	–
CCOc1ccccc1C(=O)N1CCC(n2nnc3cc(C(F)(F)F)ccc32)CC1	inactive	–	–
Cn1c(N)c(C(=O)COC(=O)COc2ccccc2C#N)c(=O)n(C)c1=O	inactive	–	–
COc1ccc(-c2csc3nc(C(C)(C)C)oc(=O)c23)cc1OC	inactive	0.241	–
CC1CN(C(=O)c2cccc(C(=O)N3CC(C)OC(C)C3)c2)CC(C)O1 (configuration not stated)	18.4 µM (active)	7.82	–
S=c1[nH]nc(CNc2cccc(Cl)c2)o1	inactive	5.85	–
CCN1CCN(S(=O)(=O)c2ccc(Cl)c(C(=O)N(C)Cc3ccco3)c2)CC1	inactive	2.03	–
Cc1cc[n+](CC(=O)N2CCCc3ccccc32)cc1	inactive	-2.96	–

SMILES	Potency	cell number change [%]	lipid storage change, negative = inhibition
CNC(=S)Nc1ccccc1-c1ccccc1	inactive	1.9	–
CC1=Nc2ccccc2N=C(NC(=O)CSC(=S)N2CCCCC2)C1c1ccccc1 (configuration not stated)	inactive	11.1	–
CCn1c(CNc2ccc(C)cc2)nnc1SCC(=O)NCc1ccccc1	inactive	-12.4	–
C[C@@H]1C=CC(=O)O[C@@H]1c1ccc(C(F)(F)F)cc1	inactive	9.88	–
CCn1c(SCC(=O)Nc2cccc(S(=O)(=O)N(C)c3ccccc3)c2)nnc1C1CC1	inactive	0.735	–
Cc1noc(C)c1COc1ccc(C(=O)O)cc1	inactive	4.42	–
COC(=O)c1cc(C)sc1NC(=O)CC1Nc2ccccc2NC1=O (configuration not stated)	16.4 µM (active)	-20.6	–
Cc1ccc(S(=O)(=O)N(CC(=O)N2CCCCC2)c2cccc(C)c2)cc1	inactive	-21.5	–
O=C(Cc1ccccc1Cl)NCCCn1ccnc1	inactive	-1.19	–
COC(=O)c1ccc(CNC(=O)CNC(=O)c2sc3ccccc3c2Cl)cc1	inactive	3.22	–
COc1ccc(C)cc1NC(=O)C1CCN(S(=O)(=O)c2cccc3cccnc23)CC1	10.3 µM (active)	-24.8	–
CN1CCCN(C(=O)c2c(F)cccc2Cl)CC1	1.64 µM (active)	-3.31	–
CCCCC[C@]12Cc3cc(OC)c(OC)cc3C(O1)c1c(cc(C)n(-c3ccccc3)c1=O)O2	–	-8.82	-5.41% [at 9.22 µM] (inactive)
Cc1cc(=O)oc2cc(OCc3ccc(C(=O)OCC(=O)NC4CCS(=O)(=O)C4)cc3)ccc12 (configuration not stated)	inactive	8.28	–
CC(C)[C@H](NC(=O)NC1CCN(Cc2ccccc2)CC1)C(=O)O	inactive	11.2	–
O=[N+]([O-])c1ccc(-c2ccc(/C=N/Nc3nc(N4CCCCC4)nc(N4CCCCC4)n3)o2)cc1	5.17 µM (active)	17	–
CC1(C)C2CCC(C2)C1(C)NC(=O)C[N+](C)(C)C (configuration not stated)	inactive	7.74	–
CN1CCC(N2CCCC(C(=O)O)C2)CC1 (configuration not stated)	6.51 µM (active)	6.8	–
COC(=O)C1Cc2c([nH]c3ccccc23)CN1C(C)=O (configuration not stated)	inactive	2.42	–
CCN(c1cccc(C)c1)S(=O)(=O)c1cc(CN2C(=O)c3cccnc3C2=O)ccc1OC	8.2 µM (active)	7.63	–
COc1ccc(CN2CCC(C)CC2)cc1OCc1ccccc1	inactive	4.43	–
COc1ccc(NS(=O)(=O)c2ccc(N3CCN(CCO)CC3)c([N+](=O)[O-])c2)cc1	10.3 µM (active)	-29.2	–
Cc1c(N=Cc2ccco2)c(=O)n(-c2ccccc2)n1C	inactive	8.07	–
COc1cc(/C=C2\C(=N)N3N=C(S(C)(=O)=O)SC3=NC2=O)ccc1OS(=O)(=O)c1ccccc1	inactive	-27	–

SMILES	Potency	cell number change [%]	lipid storage change, negative = inhibition
CN(Cc1ccc2c(c1)OCO2)C(=O)c1cc(-c2ccccc2)c(N2CCOCC2)s1	inactive	-5.64	–
COc1ccc(/C=C/c2c([N+](=O)[O-])c(=O)n(C)c(=O)n2C)cc1OC	inactive	-10.8	–
O=P(c1ccccc1)(c1ccccc1)C(O)c1ccncc1 (configuration not stated)	inactive	15.4	–
CC(NC(=O)c1ccc(S(=O)(=O)Nc2ccccc2)cc1)c1ccc(S(N)(=O)=O)cc1 (configuration not stated)	inactive	2.41	–
CCCS(=O)(=O)Nc1cccc(-c2ccc3nnc(C)n3n2)c1	inactive	7.15	–
COc1ccc(CC(=O)NCC(=O)N/N=C/c2c[nH]c3ccccc23)cc1	inactive	14.2	–
CCN1C(=O)[C@H]2[C@@H](c3ccc(C)cc3)N3C(=O)N(c4ccc(C(F)(F)F)cc4)C(=O)[C@@]3(CC)[C@H]2C1=O	inactive	-7.19	–
O=C(NCCCCNC(=O)c1cccs1)c1cccs1	inactive	-29	–
Cc1cc(/C=N/N2CCN(C)CC2)c(C)n1-c1ccccc1F	inactive	–	–
CN(C(=O)c1ccc(NC(=O)c2ccco2)cc1)c1ccccc1	8.2 µM (active)	5.45	–
N/C(=N\OC(=O)Cc1ccccc1[N+](=O)[O-])c1cccc(Br)c1	inactive	-2.3	–
COc1cccc(/C=N/NC(=O)c2nc(-c3ccccc3)cc(-c3ccccc3)n2)c1	20.6 µM (active)	-10.5	–
COc1cc(NC2c3ccccc3C(=O)N2c2ccc(C)cn2)cc(OC)c1OC (configuration not stated)	inactive	9.33	–
CC(=O)c1cc(C(=O)Nc2ccc3ccccc3c2)c(C)o1	inactive	16	–
N#C/C(=C\c1ccc(-c2ccccc2)cc1)c1nc(-c2ccco2)cs1	inactive	1.16	–
CCC(CC)NC(=O)COC(=O)c1ccc2c(c1)C(=O)N(Cc1ccco1)C2=O	inactive	-0.427	–
CC(C)NC(=O)c1cc(-n2cnnc2)ccc1Cl	25.9 µM (active)	-14.2	–
COC(=O)c1ccc(-c2ccc(/C=N/N3C(=O)C4C5C=CC(C6CC56)C4C3=O)o2)cc1 (configuration not stated)	20.6 µM (active)	4.78	–
Cc1cc(-c2ccc(C)c(S(=O)(=O)NCCC(C)N3CCCCCC3)c2)on1 (configuration not stated)	inactive	3.3	–
COc1ccccc1C(=O)Nc1ccc(Br)c2cccnc12	1.64 µM (active)	-27.2	–
Cc1ccc(C(c2sc3ncnn3c2O)N2CC(C)CC(C)C2)cc1 (configuration not stated)	inactive	-0.62	–
